Screens as filed in PubChem BioAssay.
C8 TRAIL sens: caspase-8 TRAIL sensitization. inhibition (viability loss, TRAIL sensitization), % at 10 µM. 1% of 360,000 active. NB7+C8 cells + TRAIL, ATPlite viability luminescence. AID 624354;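 active means compounds causing at least 50% loss of cell viability in the single-dose screen, relative to plate controls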
SENP7 block: inhibitors of human SENP7 protease; AID 434973; 1.5% of 330,000 active; inhibition, % at 5 µM; recombinant SENP7, Z-RLRGG-aminoluciferin luminescence, 40 min;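 active means inhibition above about 50% at the single test dose, limit read from the data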;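 further: plate controls were DMSO with enzyme for no effect and no enzyme buffer wells for full effect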
Target sequence (Q9BQF6 706-1050 limits assumed): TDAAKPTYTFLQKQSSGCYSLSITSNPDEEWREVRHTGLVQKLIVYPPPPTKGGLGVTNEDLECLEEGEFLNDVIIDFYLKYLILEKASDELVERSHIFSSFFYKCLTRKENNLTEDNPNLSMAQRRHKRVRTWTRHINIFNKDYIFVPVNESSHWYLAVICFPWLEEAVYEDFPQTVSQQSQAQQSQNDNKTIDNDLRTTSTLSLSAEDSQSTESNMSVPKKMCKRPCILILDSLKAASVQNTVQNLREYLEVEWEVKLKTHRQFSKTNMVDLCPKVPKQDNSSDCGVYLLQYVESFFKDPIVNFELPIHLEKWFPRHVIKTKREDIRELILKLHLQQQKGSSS
SENP8 block-1: SENP8 (human) protease inhibition. Q96LD8. recombinant SENP8, Nedd8 substrate fluorescence. inhibition, % at 20 µM. 0.64% of 360,000 active. AID 602440; in the data active means inhibition mostly above about 40%, no sharp cut-off; inactive means mostly below about 27%
SENP6 inh: blocks the human protease SENP6. inhibition, % at 10 µM. 1.8% of 330,000 active. Q9GZR1. Recombinant SENP6 catalytic domain, aminoluciferin luminescence. AID 2599;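 active means inhibition above about 50% at the single tested dose, limit read from the data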;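 further: plate controls were DMSO wells with enzyme for no effect and DMSO wells lacking enzyme for full effect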
SENP8 block-2: SENP8 protease inhibition; purified SENP8, Z-RLRGG-aminoluciferin cleavage, luminescence; Q96LD8; 1.2% of 330,000 active; AID 2540; inhibition, % at 10 µM; in the data active means inhibition above about 50%
PPC-1+TRAIL kill: compounds killing PPC-1 cancer cells with TRAIL present (potentiator screen, no TRAIL-free arm); 0.41% of 220,000 active; cell killing (% activity), % at 4 µM or 5 µM; AID 1443; PPC-1 cells + TRAIL, ATPLite viability luminescence;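 active means cell killing above 50% in the first pass at 4 µM, then a duplicate retest at 5 µM averaging 50% or more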;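 further: plate controls were cells with TRAIL plus DMSO for no effect and medium-only wells lacking cells for full effect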
SENP8 confirm: human SENP8 inhibition, confirmed | shares compounds with SENP7 block | Recombinant SENP8, Z-RLRGG-aminoluciferin luminescence, 60 min | inhibition, % at 12.5 µM | 40% of 6,200 active | AID 488912;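 active means mean inhibition across replicates above about 50%, limit read from the data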
SENP6 confirm: confirmation of human SENP6 protease inhibitors | shares compounds with SENP7 block | 58% of 6,200 active | inhibition, % at 12.5 µM | recombinant SENP6, Z-RLRGG-aminoluciferin luminescence
SENP7 confirm: human SENP7 inhibition, confirmed; shares compounds with SENP7 block; recombinant SENP7, Z-RLRGG-aminoluciferin luminescence, 40 min; inhibition, % at 12.5 µM; 69% of 6,200 active
Casp3 SENP sel: selectivity test for SENP inhibitors: human caspase-3 inhibition; shares compounds with SENP7 block; purified caspase-3, Z-DEVD-aminoluciferin luminescence, 60 min; inhibition, % at 12.5 µM; 60% of 6,200 active; AID 488918;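 active means mean inhibition above about 50%, limit read from the data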;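 further: plate controls were enzyme with DMSO for no effect and wells without caspase-3 for full effect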
Target sequence (P42574 28-227 limits assumed): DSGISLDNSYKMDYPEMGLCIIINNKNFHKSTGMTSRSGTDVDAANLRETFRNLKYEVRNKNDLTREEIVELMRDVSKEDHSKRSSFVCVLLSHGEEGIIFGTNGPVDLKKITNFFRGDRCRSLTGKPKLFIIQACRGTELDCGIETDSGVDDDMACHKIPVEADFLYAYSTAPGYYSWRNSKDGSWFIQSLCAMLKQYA
SENP luc ctr: counter-screen for SENP inhibitors: luminescence interference; shares compounds with SENP7 block; Pre-incubated SENP8/Z-RLRGG-aminoluciferin, luciferase luminescence interference; inhibition, % at 12.5 µM; 39% of 6,200 active;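 active means mean inhibition above about 50% when retested at one dose, limit read from the data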;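 further: plate controls were DMSO wells with completed reaction for no effect and substrate without enzyme for full effect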
An asterisk follows results filed as active; x = no result shown. A selection: hits, their analogues and other compounds. The true share with any hit is near 3%.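 How the source made its calls, unless noted: active means mean inhibition above about 50% in the one-dose retest (limit read from the data); inactive means the rest.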

SMILES	C8 TRAIL sens	SENP7 block	SENP8 block-1	SENP6 inh	SENP8 block-2	PPC-1+TRAIL kill	SENP8 confirm	SENP6 confirm	SENP7 confirm	Casp3 SENP sel	SENP luc ctr
CCOC(=O)[C@H]1[C@H]2COc3ccc(Cl)cc3[C@@H]2N2C(=O)CNC(=O)[C@@]12C	-13	-1	10	-8	12	x	x	x	x	x	x
N/C(=N\OC(=O)c1ccccc1Br)c1cccc([N+](=O)[O-])c1	27	82*	24	85*	66*	x	59*	52*	83*	51*	66*
CC(=O)Oc1ccccc1/C=C/c1nc2ccccc2c(=O)o1	82*	66*	-41	76*	65*	x	77*	74*	90*	94*	57*
COc1ccc(COC(=O)c2c(C)nn(-c3ccccc3)c2Cl)cc1	-4	18	6	61*	30	x	29	32	54*	30	15
CCn1c(/N=C/c2c[nH]c3ccccc23)nc2ccccc21	-6	44	13	72*	53*	-21	69*	71*	92*	34	79*
COc1ccc2nc(Nc3ccc4c(c3)OCO4)sc2c1	5	58*	30	9	-22	39	3	2	22	29	19
CCOC(=O)c1c(C)[nH]c(N=Nc2ccc(C)cc2)c1C	12	-9	18	53*	21	6	7	37	5	18	5
CCCc1cc(=O)[nH]c(SCC(=O)Nc2sccc2C#N)n1	2	4	-6	-14	-6	x	x	x	x	x	x
CCC(=O)OCC(=O)c1c(N)n(Cc2ccccc2)c(=O)n(C)c1=O	1	1	-25	10	-1	11	x	x	x	x	x
Fc1cccc(Cc2noc(CN3CCCCC3CCc3ccccn3)n2)c1 (centres undefined)	3	10	5	3	-8	3	x	x	x	x	x
COc1ccc(CCn2c(N)c(C(=O)NCc3ccco3)c3nc4ccccc4nc32)cc1OC	1	35	-315	70*	38	11	15	10	2	-1	-1
O=C(CN(C(=O)CNC(=O)c1cccs1)c1cccc(F)c1)NC1CCCC1	1	0	-1	-10	-9	x	x	x	x	x	x
COc1cccc(NC(=S)NC(=O)Cc2ccccc2)c1	-10	4	9	-32	-11	x	x	x	x	x	x
O=C(COC(=O)CNC(=O)c1ccc(Cl)c([N+](=O)[O-])c1)NC(=O)c1ccccc1	4	-11	6	2	-16	x	x	x	x	x	x
C[C@@H]1CN([C@@H](C)CO)S(=O)(=O)c2ccc(Br)cc2O[C@@H]1CN(C)Cc1cccnc1	-11	x	10	x	x	x	x	x	x	x	x
N/C(=N\OC(=O)N1CCOCC1)c1ccc(Cl)cc1	-2	-1	-2	0	-13	5	x	x	x	x	x
Cc1cc2ncc(-c3cccs3)nc2cc1C	69*	98*	-264	94*	96*	x	66*	77*	67*	86*	37
O=C(c1cc(-c2ccccc2)on1)N1CCCC1	22	46	26	17	1	-4	x	x	x	x	x
CC(=O)c1cccc(NC(=O)c2cnn3ccccc23)c1	-4	41	16	57*	44	28	40	39	78*	78*	56*
O=C(Nc1ccc2ccccc2n1)Nc1ccccc1F	10	5	14	-9	-2	x	x	x	x	x	x
O=C(C1CCC1)N1CCc2cc(S(=O)(=O)NC3CCCc4ccccc43)ccc21 (centres undefined)	19	97*	14	5	-3	33	5	6	3	0	4
Cc1cc(C)cc(-c2nc(-c3ccncc3)no2)c1	18	61*	5	74*	66*	-9	31	27	21	50*	16
COc1ccc(NC(=O)COC(=O)c2ccc3c(c2)OCO3)c(OC)c1	-11	3	-1	7	4	x	x	x	x	x	x
CC1=C(C(=O)N(C)C)CC(CC(=O)NCC2CCCCC2)C(=O)N1Cc1ccc(F)cc1 (centres undefined)	-8	x	15	x	x	x	x	x	x	x	x
COC(=O)[C@@H](NC(=O)Nc1cccc(Br)c1)C(C)C	-2	-5	31	-17	-7	-11	x	x	x	x	x
SMILES	C8 TRAIL sens	SENP7 block	SENP8 block-1	SENP6 inh	SENP8 block-2	PPC-1+TRAIL kill	SENP8 confirm	SENP6 confirm	SENP7 confirm	Casp3 SENP sel	SENP luc ctr
CN(N=Nc1cccc([N+](=O)[O-])c1)c1ccccc1	9	47	21	51*	39	x	43	50*	73*	39	26
COc1cc2nc(CN3CCC(C(O)(c4ccccc4)c4ccccc4)CC3)[nH]c(=O)c2cc1OC	13	0	-46	15	4	19	x	x	x	x	x
COc1ccc(C(c2nnnn2Cc2ccccc2)N2CCN(c3nc4ccccc4s3)CC2)cc1 (centres undefined)	7	-12	17	-6	-13	-5	x	x	x	x	x
NS(=O)(=O)c1ccc(NC(=O)C(Sc2ccccc2)c2ccccc2)cc1 (centres undefined)	-2	-5	19	-11	-2	8	x	x	x	x	x
Cc1ccc(CNC(=O)CCCC(=O)c2ccccc2)cc1	-26	-2	21	0	7	x	x	x	x	x	x
COc1ccc(/C=C/C=C2\N=C(SC)SC2=O)cc1	9	91*	25	86*	84*	24	-3	8	2	3	17
Cc1ccc(C(=O)OCC(=O)NC(C)c2ccccc2)s1 (centres undefined)	-12	4	6	-2	-11	x	x	x	x	x	x
CC(C)c1ccc(C(=O)Nc2cccnc2)cc1	49*	71*	28	73*	36	x	62*	58*	88*	79*	32
Cc1cc(-n2c(C)cc(C(=O)COc3ccccc3[N+](=O)[O-])c2C)no1	0	5	6	-8	-4	8	x	x	x	x	x
Cc1ccccc1NC(=O)Nc1ccccc1C(=O)NCc1ccccc1	-12	4	-142	10	4	13	x	x	x	x	x
Oc1c(C=Nc2cccnc2)sc2ccccc12	14	13	-195	78*	58*	27	7	73*	95*	81*	75*
O=C(Nc1ccc2c(c1)OCO2)c1noc2c1CCCCC2	47	60*	14	74*	43	34	63*	63*	87*	67*	69*
Cc1ccc(Nc2ncnc3c2oc2ccccc23)cc1	10	33	-283	66*	35	-14	-7	23	74*	28	9
CC1CCCN(S(=O)(=O)c2ccc(NC(=O)C3CCN(C(=O)C(C)(C)C)CC3)cc2)C1 (centres undefined)	-2	-2	12	-7	0	x	x	x	x	x	x
